These results are taken from ChEMBL document CHEMBL4513216, “Probing the Open Global Health Chemical Diversity Library for Multistage-Active Starting Points for Next-Generation Antimalarials” (ACS Infect Dis, 2020).

Each structure is given as a SMILES string. Among all 69,000 compounds or so, about 8,600 (12%) showed an effect of 50% or more. The entries come from a sample that favours strong results as a whole.

This assay has as its system Plasmodium berghei. Kind of assay: Screen against P. berghei liver stage (PbLuc), transformed with Luciferase, at 10uM. It counts as functional, HepG2. Conditions: tested at 10 uM.
For the molecule `CCN1C[C@H]2C3(CCN(S(=O)(=O)CC)CC3)CC[C@@]2(C(=O)N(C)C)C1`, the INHIBITION was determined as 13.7%.

Turning to `CC(C)CN1CC(c2nc(-c3ccsc3)c[nH]2)CC1=O` (stereo not given), the INHIBITION came to 53.3%.

For the molecule `COCCNC(=O)c1cc(COc2cncc(Cl)c2)on1`, the INHIBITION is recorded as 25.8%.

As to `COc1ccc2cc(CNCc3c(C)nn(C)c3N(C)C)ccc2c1`, the INHIBITION is reported as 53%.

Turning to `CN(C)C(=O)CO[C@H]1CN(Cc2cccc(F)c2)[C@@H]2CCCO[C@H]12`, the INHIBITION stood at 43.1%.

In the case of `COCCN1CCC2(CC1)CC(NC(=O)CC1CC1)c1ccccc1O2` (stereo not given), the INHIBITION was determined as 56.8%.

Take `Cc1nc(C)c(C(=O)N2CCCC(C(=O)c3nccn3C)C2)s1` (stereo not given): the INHIBITION came out at 36.6%.

As to `COCCn1cc2c(n1)C(CNCc1nccs1)OCC2` (stereo not given), the INHIBITION was 26.3%.

In the case of `COc1cccc(-n2nnc(C(=O)N3CCCCCC3)c2C)c1`, the INHIBITION is on record as 2.845%.

With `Cc1cc(C(=O)Nc2cnn(CC(=O)NC3CCCC3)c2)c(C)s1`, the INHIBITION amounted to 12.4%.

In the case of `Cc1nc(CN2C(=O)CC[C@@H]3[C@H]2CCN3C(=O)NC2CC2)cs1`, the INHIBITION turned out to be 38.7%.

In the case of `NCC1Cc2cc(Cl)cc(-c3cncc(C(=O)N4CCCCC4)n3)c2O1` (stereo not given), the INHIBITION is 24.8%.

On to `CN(CCO)c1ncc(-c2ccc(NC(=O)[C@@H]3CCCCN3)cc2)cn1`, for which the INHIBITION is on record as -4.82%.

On to `Fc1ccc2[nH]c3c(c2c1)CCN1C(c2ccccn2)N2CCC31CC2` (stereo not given), for which the INHIBITION is recorded as -23.4%.

For `c1ccc(CCNc2ncnc3c2CCN(Cc2c[nH]cn2)CC3)cc1`, the INHIBITION is 37.3%.

As for `Cc1ccc(CN2CC[C@H]3OCC[C@@]3(C(=O)N3CCCO3)C2)o1`, the INHIBITION stood at 0.618%.

As to `CCc1nc(CN2CCOC(CN(CC)c3cccnn3)C2)cs1` (stereo not given), the INHIBITION is 57%.

Regarding `CC(C)c1ocnc1C(=O)N1CC(=O)Nc2cccnc21`, the INHIBITION is listed as 37.1%.

On to `CN(Cc1ccco1)[C@@H]1CN(Cc2cccnc2)[C@@H]2CCCO[C@H]12`, for which the INHIBITION stood at 55.5%.

As for `CN(CCn1nc2ccccn2c1=O)CC(=O)N1CCCC1`, the INHIBITION is given as 18.2%.

For the molecule `CN(CCCN1CCCCCC1)C(=O)c1ccccc1NCC(=O)O`, the INHIBITION came out at 14.9%.

Consider `CN(CC(F)(F)F)C(=O)CNC(=O)N1CCCC(N(C)C)C1` (stereo not given), for which the INHIBITION is 53.3%.

As for `CC(=O)N[C@@H]1C[C@H](c2ccc(OCCO)cc2)OC2(CCOCC2)C1`, the INHIBITION is given as 18.3%.

Regarding `Cc1cnn(CC2CCCN2c2ncnc3c2CCC3)c1` (stereo not given), the INHIBITION is on record as -2.94%.

Take `CC(C)(CN1CCCC1)CN1CCC(Cn2cc(C3CC3)nn2)CC1`: the INHIBITION came to 41.2%.

Consider `CC(=O)c1cc(CN2C[C@@H](N(C)C)[C@H](C(C)C)C2)cs1`, for which the INHIBITION is listed as 13.7%.

For the molecule `O=C(c1ccco1)N1CCCC12CCN(c1ncccn1)CC2`, the INHIBITION was -72.6%.

For the molecule `CC(C)n1c(=O)c2ccccc2n(CCN2CCCCC2)c1=O`, the INHIBITION is 3.19%.

`Cc1nc(C)n(CC2CCCN2c2ncnc3ccsc23)n1` (stereo not given): the INHIBITION was 27.8%.

For `CCn1ncc(CN2CCCC(C(=O)c3ccc(Cl)cc3)C2)c1C` (stereo not given), the INHIBITION amounted to 18.5%.

As for `Cc1oncc1C(=O)N1CC[C@H]2[C@@H]1CCC(=O)N2CC1CC1`, the INHIBITION was found to be 55.4%.

With `Cc1ccoc1C(=O)N1Cc2c(CN3CCCCC3)nn(C)c2C1`, the INHIBITION is recorded as 3.69%.

As for `CSc1nccn1-c1cccc(C(=O)NCCC(=O)NC(C)C)c1`, the INHIBITION is recorded as 15.5%.

For `CC(=O)NCC1(COc2cnccn2)C[C@@H](O)[C@@H](O)C1` (stereo not given in full), the INHIBITION is on record as -3.52%.

Take `COc1cc(CNCC(O)c2ccc(C)cc2)cc2c1OCO2` (stereo not given): the INHIBITION turned out to be -5.25%.

`CN(C)C(=O)c1cc2c(nc1NCC1CC1)CCN(CC1CC1)CC2`: the INHIBITION is listed as 38.2%.

As for `O=C(NCc1ccco1)[C@@H]1CCO[C@@H]2CCN(c3ccncn3)C[C@H]21`, the INHIBITION is reported as 10%.

`Cc1cc(C(=O)NS(C)(=O)=O)c(C)n1-c1ccccc1`: the INHIBITION is on record as 37.9%.

As to `CC1=NN(CC(=O)N2CC[C@@H]3[C@@H](CCC(=O)N3CC(C)C)C2)CC1`, the INHIBITION was 56.7%.

For `c1cncc(CN2CCn3c(Cn4cncn4)cnc3C2)c1`, the INHIBITION was 31.1%.

Take `Cc1nc2c(N(CCC(N)=O)CCc3ccccc3)ncnc2o1`: the INHIBITION amounted to 19.2%.

Turning to `O=C([C@H]1COC[C@H]2CN(C3CCOCC3)C[C@H]21)N1CCC(F)CC1`, the INHIBITION is given as -20.4%.

With `O=C(NCCn1nc(C2CCNC2)c2cccnc21)C1CC1` (stereo not given), the INHIBITION is on record as 13.5%.

As for `CC(CNC(=O)Nc1ccc(F)cc1Br)N1CCOCC1` (stereo not given), the INHIBITION was 46.6%.

With `Cc1nccnc1N1CC[C@@H](NC(=O)c2cnccn2)[C@H](O)C1`, the INHIBITION was -3.19%.

For the molecule `CN(C)CCOCc1nnc2n1CCN(Cc1ccco1)C2`, the INHIBITION is on record as -13.7%.

On to `O=C(NCc1cc2n(n1)CCCN(Cc1ccc(CO)o1)C2)C1CCC1`, for which the INHIBITION amounted to 11.8%.

Regarding `O=C1CC2(CCN(C(=O)c3ccccn3)CC2)Oc2c(Br)cc(Br)cc21`, the INHIBITION is 34.2%.

For `CSc1ccc(C(=O)C2CCCN(C(=O)CCn3cnnn3)C2)cc1` (stereo not given), the INHIBITION is given as 5.91%.

Take `Cc1nn(CCO)c(C)c1CNCc1cccnc1N(C)C`: the INHIBITION was 19.2%.

For the molecule `CN(C)[C@@H]1CCN(C(=O)Cc2ccc(F)cc2)[C@H]1Cc1ccncc1`, the INHIBITION is 15.9%.

For `COCC1CN(c2ncccn2)Cc2cnn(CC3CC3)c21` (stereo not given), the INHIBITION is listed as 84.2%.

On to `CCN1CCC(CNC(=O)c2cc(Cl)c[nH]2)CC1`, for which the INHIBITION worked out at 7.39%.

Take `Cc1cc(NCCS(C)(=O)=O)nc2cc3c(cc12)CCC3`: the INHIBITION turned out to be 41.5%.

Consider `Cc1nc(C)c(C(C)NCc2c(C)nn(C)c2N(C)C)s1` (stereo not given), for which the INHIBITION worked out at -15.1%.

For the molecule `CCn1cc(CN2CCC(CCC(=O)Nc3ccccc3Cl)CC2)cn1`, the INHIBITION is 49.5%.

Consider `CS(=O)(=O)NC1CCCN(C(=O)NCc2cccc(F)c2)C1` (stereo not given), for which the INHIBITION is 29.4%.

`Cn1cncc1CN1CCCC1c1cncc(Oc2ccc(Cl)cc2)n1` (stereo not given): the INHIBITION came out at 96.6%.

On to `CCN1CCN(C(=O)NC(C)c2noc(-c3ccccc3)n2)CC1` (stereo not given), for which the INHIBITION amounted to 51.1%.

As to `CCCSCC(=O)N1C[C@H]2CC[C@@H](C1)N(Cc1ccccn1)C2=O`, the INHIBITION is given as 35.9%.

As for `CCn1ncc(-c2cc(C(F)(F)F)nc(N3CCC(N)CC3)n2)c1C`, the INHIBITION was determined as -1.84%.

With `CN1CCOC(CN(C(=O)CCc2ccco2)c2nccs2)C1` (stereo not given), the INHIBITION is given as 43.3%.

On to `CNc1cc(C)nc(N2Cc3cnn(Cc4ccc(F)cc4)c3C2)n1`, for which the INHIBITION was found to be 75.1%.

For the molecule `CC1(C)Cc2ccccc2-c2nc(NCCCO)[nH]c(=O)c21`, the INHIBITION is 45.8%.

For the molecule `CCc1nccn1CCNC1CCN(c2nc3ccc(Cl)cc3s2)CC1`, the INHIBITION turned out to be 78.1%.

Turning to `CC(=O)N1CCc2nc(C3CCN(c4ncccn4)C3)ncc2C1` (stereo not given), the INHIBITION turned out to be -0.902%.

On to `Cc1ccc(N2CCCN(C(=O)CCc3ccsc3)CC2)nn1`, for which the INHIBITION is listed as 1.04%.

Take `COc1ccc(OC)c(C(O)CN2CCC(N3CCC(C)CC3)CC2)c1` (stereo not given): the INHIBITION worked out at 12.3%.

Consider `O=C1CCCN1Cc1nnc(SCc2ccc3c(c2)CCC3)o1`, for which the INHIBITION was 13.2%.

For `CS(=O)(=O)N1CCO[C@@H]2CCN(C(=O)c3cccs3)CC[C@H]21`, the INHIBITION is 31.9%.
